The record followed here is PubChem BioAssay (EPA / NIEHS).

Test [1] deals with human Thyroid Receptor alpha (THRa1), THRA (gene 7067) (UniProt P10827). Nature of the test: ATG_THRa1_TRANS: Attagene TRANS-FACTORIAL HepG2 Assay for human Thyroid Receptor alpha (THRa1) (AID 2283014; active means hit-call score of the fitted dose curve at least 0.9, where 1 is the maximum). In outline: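 Reporter transcript induction, read by capillary electrophoresis of 6-FAM-labelled RT-PCR products, reflects activity of a transfected THRa1-Gal4 fusion in HepG2 liver cells. Cells were dosed for 24 h; activity was fitted in the positive direction against DMSO.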
Chain of human Thyroid Receptor alpha (THRa1), THRA (gene 7067) (P10827 whole entry, looked up, the tested form may be a part): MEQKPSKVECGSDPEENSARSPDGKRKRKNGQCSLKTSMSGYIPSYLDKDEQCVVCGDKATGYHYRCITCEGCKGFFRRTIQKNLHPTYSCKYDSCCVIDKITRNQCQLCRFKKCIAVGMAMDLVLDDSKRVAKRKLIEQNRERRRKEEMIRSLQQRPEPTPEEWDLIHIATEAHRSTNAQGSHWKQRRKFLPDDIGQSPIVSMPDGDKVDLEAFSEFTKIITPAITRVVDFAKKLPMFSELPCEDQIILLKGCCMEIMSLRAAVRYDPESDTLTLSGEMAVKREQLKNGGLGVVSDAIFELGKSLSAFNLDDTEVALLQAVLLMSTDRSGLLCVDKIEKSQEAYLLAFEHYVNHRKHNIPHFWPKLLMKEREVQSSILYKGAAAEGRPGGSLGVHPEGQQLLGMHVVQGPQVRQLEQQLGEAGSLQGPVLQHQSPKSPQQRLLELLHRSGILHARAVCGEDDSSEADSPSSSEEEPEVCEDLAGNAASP

Read-out in test [2]: E-selectin (Homo sapiens) (UniProt P16581)
Nature of the test: BSK_3C_Eselectin: BioMAP Diversity Plus: 3C Assay for Eselectin Biomarker Activity (AID 2283015).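 Further: cell surface E-selectin protein quantified by ELISA 24 h after dosing.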 Particulars: primary human endothelial cells (HUVEC); actives raise or lower the signal. In outline: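 ELISA read-out of E-selectin on endothelial monolayers after 24 h chemical treatment. Human umbilical vein primary cells served as the system, with DMSO defining baseline activity for bidirectional fitting.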

Read-out in test [3]: Interleukin-1 alpha (IL1a), IL1A (gene 3552)
Put plainly: BSK_BE3C_IL1a: BioMAP Diversity Plus: BE3C Assay for Interleukin-1 alpha (IL1a) Biomarker Activity (AID 2283016). To be noted: primary human bronchial epithelial cells; actives raise or lower the signal. In outline:
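Signal from IL-1a ELISA, taken 24 h after chemical dosing of human bronchial epithelial cells, is compared with DMSO as baseline using bidirectional curve fitting.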

Read-out in test [4]: Monocyte Chemoattractant Protein-1 (MCP1), CCL2 (gene 6347)
Put plainly: BSK_3C_MCP1: BioMAP Diversity Plus: 3C Assay for Monocyte Chemoattractant Protein-1 (MCP1) Biomarker Activity (AID 2283017). Particulars: primary human endothelial cells (HUVEC); actives raise or lower the signal. In outline:
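ELISA read-out of MCP-1 from human umbilical vein endothelial cell cultures harvested 24 h post-dosing. Gain or loss of signal was fitted relative to DMSO.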

Read-out in test [5]: Monocyte Chemoattractant Protein-1 (MCP1), CCL2 (gene 6347)
Put plainly: BSK_4H_MCP1: BioMAP Diversity Plus: 4H Assay for Monocyte Chemoattractant Protein-1 (MCP1) Biomarker Activity (AID 2283018). Particulars: primary human endothelial cells (HUVEC); actives raise or lower the signal. The gist of the method:
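Endothelial cells from umbilical vein were treated with test chemical, then after 24 h MCP-1 levels were quantified by ELISA; endpoint values came from bidirectional fitting with DMSO as baseline of activity.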

Read-out in test [6]: Human Leukocyte Antigen - DR isotype (HLADR), HLA-DRA (gene 3122)
Nature of the test: BSK_3C_HLADR: BioMAP Diversity Plus: 3C Assay for Human Leukocyte Antigen - DR isotype (HLADR) Biomarker Activity (AID 2283019).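 On outcome: ELISA of cell-surface HLA-DR on HUVEC 24 h after dosing.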 To be noted: primary human endothelial cells (HUVEC); actives raise or lower the signal. The gist of the method:
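ELISA readout of surface HLA-DR on human umbilical vein endothelium, taken 24 h after chemical treatment. Gain- and loss-of-signal were both fitted relative to DMSO.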

Read-out in test [7]: Interleukin-8 (IL8), CXCL8 (gene 3576)
Nature of the test: BSK_3C_IL8: BioMAP Diversity Plus: 3C Assay for Interleukin-8 (IL8) Biomarker Activity (AID 2283020). To be noted: primary human endothelial cells (HUVEC); actives raise or lower the signal. The gist of the method:
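Endothelial primary cells of human umbilical vein origin are dosed with chemical; after 24 h the IL-8 biomarker is measured by ELISA, and concentration–response is fitted in both directions versus DMSO.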

Read-out in test [8]: Monokine induced gamma interferon (MIG), CXCL9 (gene 4283)
Nature of the test: BSK_3C_MIG: BioMAP Diversity Plus: 3C Assay for Monokine induced gamma interferon (MIG) Biomarker Activity (AID 2283021). Particulars: primary human endothelial cells (HUVEC); actives raise or lower the signal. In outline: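 Endothelial primary cells (human umbilical vein) are dosed with test chemical in the 3C system. MIG levels are measured by ELISA at 24 h and fitted in both directions relative to DMSO.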

Test [9] is described as follows: BSK_3C_SRB: Viability Assessment in the BioMAP Diversity Plus: 3C Assay (AID 2283023).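 Further: fitted both ways against DMSO so a hit may be signal rise or drop.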 Particulars: primary human endothelial cells (HUVEC). The gist of the method:
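Absorbance at 560 nm of sulforhodamine B-stained (0.1%) total protein served as a cytotoxicity readout in human umbilical vein endothelial cells, 24 h after chemical treatment. Signal was fitted bidirectionally relative to DMSO.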

Read-out in test [10]: Matrix Metallopeptidase 1 (MMP1), MMP1 (gene 4312)
Nature of the test: BSK_BE3C_MMP1: BioMAP Diversity Plus: BE3C Assay for Matrix Metallopeptidase 1 (MMP1) Biomarker Activity (AID 2283024). Particulars: primary human bronchial epithelial cells; actives raise or lower the signal. In outline:
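MMP1 signal, measured by ELISA after a 24 h chemical exposure of human primary bronchial epithelial cells, is analysed with bidirectional fitting using DMSO as negative control.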

Test [11] in a line: BSK_3C_Vis: BioMAP Diversity Plus: 3C Assay for Morphology Visualization (AID 2283025).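 Further: fitted both ways so gain or loss versus DMSO counts.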 To be noted: primary human endothelial cells (HUVEC). In outline: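 Morphology read by light microscopy serves as a background control for the multiplexed 3C assay in human umbilical vein endothelial cells, taken 24 h after dosing, with DMSO as the negative control and bidirectional curve fitting.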

Read-out in test [12]: Pselectin, SELP (gene 6403)
Put plainly: BSK_4H_Pselectin: BioMAP Diversity Plus: 4H Assay for Pselectin Biomarker Activity (AID 2283026). To be noted: primary human endothelial cells (HUVEC); actives raise or lower the signal. In outline:
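Endothelial primary cells (human umbilical vein) are dosed, incubated 24 h, and assayed for surface P-selectin by ELISA; responses in either direction are fitted relative to the DMSO negative control.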

The nature of test [13]: BSK_4H_SRB: Viability Assessment in the BioMAP Diversity Plus: 4H Assay (AID 2283027).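 Further: cells exposed to compound for 24 h before staining.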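 On AC50: curves fitted both ways versus DMSO so AC50 may be loss or gain.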 Particulars: primary human endothelial cells (HUVEC). In outline: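 HUVEC, 24 h post-dose; 10% TCA fix, 0.1% SRB stain, A560 nm. Total protein = overt cytotoxicity, parallel to biomarker read. Bidirectional fit vs DMSO baseline.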
Test [14] is described as follows: BSK_BE3C_SRB: Viability Assessment in the BioMAP Diversity Plus: BE3C Assay (AID 2283028). Particulars: primary human bronchial epithelial cells. The gist of the method:
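Cells (human bronchial epithelial, primary) are treated with chemicals, and after 24 h the parallel cultures are fixed in 10% TCA. These are then stained with 0.1% SRB and read at 560 nm. Gain or loss of signal is fitted relative to DMSO.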

Read-out in test [15]: Urokinase-type plasminogen activator receptor (uPAR), PLAUR (gene 5329)
Put plainly: BSK_4H_uPAR: BioMAP Diversity Plus: 4H Assay for Urokinase-type plasminogen activator receptor (uPAR) Biomarker Activity (AID 2283030). To be noted: primary human endothelial cells (HUVEC); actives raise or lower the signal. The gist of the method: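 Cell-surface uPAR ELISA signal, measured 24 h after dosing human umbilical vein endothelial cells, was analyzed with bidirectional fitting relative to DMSO. Parallel SRB staining of total protein tracked overt cytotoxicity.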

Read-out in test [16]: Vascular endothelial growth factor receptor 2 (Homo sapiens) (UniProt P35968)
Nature of the test: BSK_4H_VEGFRII: BioMAP Diversity Plus: 4H Assay for Vascular endothelial growth factor receptor 2 (VEGFR2) Biomarker Activity (AID 2283031). To be noted: primary human endothelial cells (HUVEC); actives raise or lower the signal. In outline:
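ELISA read-out of VEGFRII in primary human umbilical vein endothelium, taken 24 h after chemical treatment. Responses are expressed relative to DMSO, with bidirectional fitting.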

Read-out in test [17]: Human Leukocyte Antigen - DR isotype (HLADR), HLA-DRA (gene 3122)
Put plainly: BSK_BE3C_HLADR: BioMAP Diversity Plus: BE3C Assay for Human Leukocyte Antigen - DR isotype (HLADR) Biomarker Activity (AID 2283032). Particulars: primary human bronchial epithelial cells; actives raise or lower the signal. In outline: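 Chemicals are dosed onto BE3C bronchial epithelial cultures of human origin and left 24 h. HLA-DR is then measured by ELISA, and the endpoint is fitted in both directions using DMSO as the activity baseline.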

The target of test [18] is human Vitamin D Receptor (VDR), VDR (gene 7421) (UniProt P11473). Put plainly: ATG_VDR_TRANS: Attagene TRANS-FACTORIAL HepG2 Assay for human Vitamin D Receptor (VDR) (AID 2283022; active means hit-call score of the fitted dose curve at least 0.9, where 1 is the maximum). In outline:
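Steps: transfect HepG2 with GAL4-UAS-driven reporter constructs; dose compounds 24 h; isolate RNA, reverse-transcribe, PCR-amplify with 6-FAM-labelled primer extension and HpaI digestion; quantify fragments by capillary electrophoresis relative to DMSO.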

Read-out in test [19]: Thrombomodulin, THBD (gene 7056)
Put plainly: BSK_3C_Thrombomodulin: BioMAP Diversity Plus: 3C Assay for Thrombomodulin Biomarker Activity (AID 2283029). To be noted: primary human endothelial cells (HUVEC); actives raise or lower the signal. In outline: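 Endothelial cells from umbilical vein are dosed with test chemical and incubated 24 h. Thrombomodulin is then quantified by ELISA, with DMSO serving as negative control and activity baseline.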

A word on the AC50: it is the midpoint of the concentration-response curve, whichever way the signal moves.

Results filed as inconclusive are left out. Active and inactive are the calls of the source. How the source made its calls, unless noted: active means hit-call score of the fitted dose curve at least 0.9, where 1 is the maximum; inactive means score below 0.9.

Chain of E-selectin (Homo sapiens) (P16581 whole entry, looked up): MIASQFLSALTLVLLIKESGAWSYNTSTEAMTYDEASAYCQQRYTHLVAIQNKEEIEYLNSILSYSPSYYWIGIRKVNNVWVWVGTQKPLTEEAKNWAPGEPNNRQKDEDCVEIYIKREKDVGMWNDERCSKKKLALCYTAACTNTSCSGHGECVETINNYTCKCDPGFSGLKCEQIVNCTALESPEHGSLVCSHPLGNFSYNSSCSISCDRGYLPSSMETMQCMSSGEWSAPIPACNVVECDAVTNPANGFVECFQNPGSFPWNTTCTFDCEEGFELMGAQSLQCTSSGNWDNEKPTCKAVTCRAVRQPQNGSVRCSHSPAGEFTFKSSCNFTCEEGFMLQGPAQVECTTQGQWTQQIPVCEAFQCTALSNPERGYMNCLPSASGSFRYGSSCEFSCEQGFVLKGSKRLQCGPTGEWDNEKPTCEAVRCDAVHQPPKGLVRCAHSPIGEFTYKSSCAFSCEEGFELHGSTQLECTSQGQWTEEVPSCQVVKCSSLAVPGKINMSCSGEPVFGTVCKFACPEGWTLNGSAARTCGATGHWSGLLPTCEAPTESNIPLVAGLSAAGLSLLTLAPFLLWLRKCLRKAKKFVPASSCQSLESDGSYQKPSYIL
Chain of human Vitamin D Receptor (VDR), VDR (gene 7421) (P11473 whole entry, looked up, the tested form may be a part): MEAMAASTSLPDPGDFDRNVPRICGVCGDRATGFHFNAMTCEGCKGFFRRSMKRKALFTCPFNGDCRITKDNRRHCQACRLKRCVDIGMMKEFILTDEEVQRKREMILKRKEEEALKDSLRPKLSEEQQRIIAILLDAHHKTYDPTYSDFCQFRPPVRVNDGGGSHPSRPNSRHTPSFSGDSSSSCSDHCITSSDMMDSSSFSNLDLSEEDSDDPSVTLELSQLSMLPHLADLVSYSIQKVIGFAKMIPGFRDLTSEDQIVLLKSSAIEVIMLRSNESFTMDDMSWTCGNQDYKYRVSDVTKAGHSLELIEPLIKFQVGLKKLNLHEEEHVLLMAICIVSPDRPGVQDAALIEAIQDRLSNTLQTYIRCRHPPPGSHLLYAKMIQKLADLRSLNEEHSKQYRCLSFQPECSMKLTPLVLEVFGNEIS

On to `Cc1ccccc1N`, for which the molecule was classed as inactive in test [1], in [2], in test [3], in test [4], in test [5] and in test [6]. Further, the outcome in test [7], in test [8], in test [9], in test [10], in test [11] and in test [12] was inactive. For the same molecule, the result in test [13], in test [14], in test [15], in test [16] and in test [17] was inactive.

Regarding `CCc1ccccc1N`, the molecule was classed as inactive in test [18].

For the molecule `CC(C)CCCCCCOC(=O)c1ccccc1C(=O)OCCCCCCC(C)C`, the result in test [2], in test [3], in [4], in test [5], in test [6] and in [7] was inactive. The outcome in [8], in test [18], in test [9], in test [10], in test [11] and in [12] was inactive. Moreover, the outcome in test [13], in test [14], in test [15], in test [16] and in test [17] was inactive.

For `Fc1ccc(C2(Cn3cncn3)OC2c2ccccc2Cl)cc1` (stereo unspecified), in [18], the molecule was called inactive.

As for `COc1cccc(C=O)c1`, the molecule was called inactive in test [18].

With `COc1ccc(C=O)cc1`, the molecule was classed as inactive in [18].

Turning to `CC1(C)CCC(Cc2ccc(Cl)cc2)C1(O)Cn1cncn1` (stereo unspecified), the molecule was classed as inactive in test [1] and in [18].

Take `O=[N+]([O-])c1ccc(O)c([N+](=O)[O-])c1`: the outcome in [1], in [2], in test [3], in test [4], in test [5] and in test [7] was inactive. For the same molecule, the outcome in [8], in [9], in [10], in test [11], in [12] and in test [13] was inactive. In addition, the outcome in test [14], in [15], in test [16] and in [17] was inactive. Moreover, the AC50 in test [6] is 28 µM (active).

`ClCc1ccccn1`: the call in test [1] and in [18] was inactive.

For the molecule `CCCCP(CCCC)CCCC`, the molecule was called inactive in [1] and in test [18].

Regarding `NC(=S)Nc1ccccc1`, the outcome in [2], in test [3], in test [4], in test [5], in [6] and in test [7] was inactive. Also, the result in [8], in [18], in test [9], in [10], in test [11] and in [12] was inactive. The outcome in test [13], in [14], in [19], in [15], in test [16] and in test [17] was inactive.

Regarding `O=C(O)CCC(F)(C(F)(F)F)C(F)(F)F`, the outcome in test [2], in [3], in test [4], in [5], in test [6] and in test [7] was inactive. In addition, the outcome in [8], in test [9], in test [10], in [12], in [13] and in [14] was inactive. Moreover, the result in test [19], in [15], in [16] and in test [17] was inactive.

As to `CCC1(c2ccc(N)cc2)CCC(=O)NC1=O` (stereo unspecified), the molecule was called inactive in [1] and in [18].

For `CCCCCCCCC(=O)NCc1ccc(O)c(OC)c1`, the outcome in test [2], in test [3], in test [4], in test [7], in [8] and in [18] was inactive. The outcome in [9], in [10], in test [11], in test [12], in test [14] and in test [15] was inactive. In addition, the result in test [16] and in test [17] was inactive. Also, the values for the AC50 in test [5], in test [6] and in test [13] were 3.97 µM (active), 20 µM (active) and 20 µM (active), respectively.

`COP(=O)(OC)OC`: the outcome in [1] and in [18] was inactive.
